Compound activity deposited in PubChem by National Center for Advancing Translational Sciences (NCATS).
NIH3T3 tox: cytotoxic compounds in NIH 3T3 cells; AID 1345082; NIH 3T3 viability, CellTiter-Glo ATP luminescence, 48-72 h; actives 4.3% (n = 94,000); Potency, µM (doses to about 96.7 µM), for inactives: at the highest dose activity change, negative = cytotoxicity, hits mostly inhibitors; further: nearly all actives have a fitted effect of over 55% in size
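Viability of NIH 3T3 cells after 48 or 72 hr compound treatment at 37 °C was assessed by CellTiter-Glo, with luminescence imaged following a 10 min room-temperature step.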
FLuc inh: inhibitors of firefly (Photinus pyralis) luciferase. purified P. pyralis luciferase, luminescence, biochemical. Potency, µM (highest dose often 115 µM), actives largely listed as inhibitors. actives 2.5% (n = 76,000); further: nearly all actives have a fitted effect of over 65% in size
Target sequence (P08659 whole entry, looked up): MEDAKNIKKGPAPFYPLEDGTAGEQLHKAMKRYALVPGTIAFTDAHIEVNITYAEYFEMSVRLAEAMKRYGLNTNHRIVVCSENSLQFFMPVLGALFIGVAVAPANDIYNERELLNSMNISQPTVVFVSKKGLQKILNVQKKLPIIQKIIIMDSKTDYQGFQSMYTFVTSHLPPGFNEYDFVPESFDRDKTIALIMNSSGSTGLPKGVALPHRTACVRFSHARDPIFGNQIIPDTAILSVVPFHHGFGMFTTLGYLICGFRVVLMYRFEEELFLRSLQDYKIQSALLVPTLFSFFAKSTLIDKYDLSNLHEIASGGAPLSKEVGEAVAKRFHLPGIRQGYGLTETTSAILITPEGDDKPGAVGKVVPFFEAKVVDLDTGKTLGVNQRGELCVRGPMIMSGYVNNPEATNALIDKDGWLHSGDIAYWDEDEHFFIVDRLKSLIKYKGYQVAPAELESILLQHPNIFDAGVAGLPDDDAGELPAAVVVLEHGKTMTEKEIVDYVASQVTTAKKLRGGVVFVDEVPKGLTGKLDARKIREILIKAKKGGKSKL
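Purified P. pyralis luciferase (10nM final) in 50mM Tris acetate pH 7.5, 10mM Mg acetate, 0.01% Tween-20, 0.05% BSA with 10uM D-luciferin and 10uM ATP. Compounds titrated qHTS. Luminescence imaged on CCD.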
GPT2 inhibitor: GPT2 alanine aminotransferase inhibition. Q8TD30. Recombinant GPT2, coupled pyruvate oxidase/HRP Amplex Red fluorescence. Potency, µM (top dose mostly 57.7 µM), for inactives: top-dose activity change, negative = inhibition, usual class: inhibitors. actives 0.25% (n = 100,000). AID 1671188; further: nearly all actives have a fitted effect of over 60% in size
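Fluorescence of coupled pyruvate oxidase/HRP/Amplex Red system (50uM Amplex, 30 min, dark) reports pyruvate formed by GPT2. Enzyme reaction: 10ng/uL GPT2, 2mM L-alanine, 250uM a-KG, 30 min room temperature, pH 7.5; 50uM AOA control.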
HEK293 tox: cytotoxic compounds in HEK 293 cells. Potency, µM (doses to about 115 µM), inactives show at the top dose activity change, negative = cytotoxicity, most hits filed as inhibitors. HEK 293 viability, ATP luminescence (CellTiter-Glo), 48-72 h. AID 1345083. actives 6.6% (n = 94,000); further: nearly all actives have a fitted effect of over 60% in size
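HEK 293 seeded at 250 cells/well receive compound via pintool. After 48 or 72 hr at 37 degree Celsius, 5% CO2 and 95% humidity, CellTiter-Glo is dispensed and luminescence read following 10 min at room temperature.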
NPR1 antag: blocks ANP-stimulated signaling of human Npr1 receptor; Potency, µM (highest dose often 46.3 µM), inactives show at the highest dose activity change, negative = inhibition, hits mostly inhibitors; HEK293 hNpr1 GloSensor cGMP, ANP-stimulated luminescence; AID 1347048; P16066; actives 1.6% (n = 76,000); calls by dose curve; further: nearly all actives have a fitted effect of over 60% in size
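Compound pre-incubated 30 min at room temperature on GloSensor-loaded HEK293 cells stably carrying hNpr1 and the pGS-40F cGMP biosensor. Stimulation uses hNppA at 0.1 nM final; luminescence is taken at baseline and 20 min post-agonist.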
The depositor's hits bear a star; [ ] = dose if it differs, or a comment. An excerpt weighted towards active compounds, which were near 10% of everything screened. Unless noted, the call rests on the fitted dose curve; in most records, active means well fitted curve in the direction sought with a large enough effect; inconclusive means small, poorly fitted or top-dose-only effect, or another doubt; inactive means no such curve, though single readings can be large; an effect the other way counts as inactive or inconclusive. On the % scale 0 is the no-effect control and ±100 the full control effect; potency means the concentration at half of the fitted maximal effect.

For FC(F)(F)c1cc(Nc2cnc3ccc(N4CCOCC4)nn23)ccc1Cl the results were NIH3T3 tox inconclusive, FLuc inh inactive, GPT2 inhibitor inconclusive, HEK293 tox 79.4µM* and NPR1 antag inconclusive.
For CCN1c2cc(C(=O)Nc3cccc(C(C)C)c3)ccc2C(=O)N2CCCCCC21 (stereo not drawn) the results were NIH3T3 tox 31.6µM*, FLuc inh inactive, GPT2 inhibitor inactive, HEK293 tox 28.2µM* and NPR1 antag -6.4%.
For Cn1nc(C2CCCC2)cc1NC(=O)c1ccccc1Cl the results were NIH3T3 tox inconclusive, GPT2 inhibitor inactive and HEK293 tox inconclusive.
Cc1ccc([S+](=O)([O-])N2CCCC2C(=O)N2CCC(c3nc4ccncc4[nH]3)CC2)cc1 (stereo not drawn) was read as NIH3T3 tox -9.6%, GPT2 inhibitor -10.9% and HEK293 tox inactive.
Screening COc1cccc(-c2cccc(CCOc3cnc4c(ccn4CC(=O)O)c3)c2)c1 returned NIH3T3 tox inconclusive, FLuc inh inactive, GPT2 inhibitor inconclusive, HEK293 tox inconclusive and NPR1 antag 3.3%[70.6 µM].
`Cc1ncccc1C(=O)N1CCC2(CC1)CC(N(Cc1ccc(F)cc1)C1CC1)CCO2` (stereo not drawn) gave NIH3T3 tox -21.3%, FLuc inh inactive, GPT2 inhibitor inactive, HEK293 tox inconclusive and NPR1 antag -6.5%.
Screening CN1CCC(NC[C@H]2O[C@H](Cc3cc(-c4ccc(F)cc4)on3)CC[C@@H]2O)CC1 returned NIH3T3 tox 89.1µM*, FLuc inh inactive, GPT2 inhibitor 3.2%[88.5 µM], HEK293 tox inconclusive and NPR1 antag inconclusive.
COc1ccc(CN2Cc3[nH]cnc3C[C@H]2c2nc(-c3ccncc3)no2)cc1 was read as NIH3T3 tox inconclusive, FLuc inh inactive, GPT2 inhibitor -4.9%[88.5 µM], HEK293 tox inconclusive and NPR1 antag -26.4%[70.6 µM].
`CCc1cccc(NC(=O)Cn2c(-c3ccccc3)nc(C)c(CCO)c2=O)c1` gave NIH3T3 tox inconclusive, FLuc inh inactive, GPT2 inhibitor -6.5%, HEK293 tox inconclusive and NPR1 antag -14.3%.
`COc1cccc(C(=O)N2[C@@H]3CC[C@H]2CC(NC(=O)c2cnc(C)cn2)C3)c1C` (stereo partly drawn) gave NIH3T3 tox -12.2%, FLuc inh inactive, GPT2 inhibitor inconclusive, HEK293 tox -23.3% and NPR1 antag -2.2%.
Screening CC1(c2ccccc2)N(Cc2ccccc2C#N)C(=O)OC12CCN(C(=O)Cc1ccccn1)CC2 (stereo not drawn) returned NIH3T3 tox 28.2µM*, FLuc inh inactive, GPT2 inhibitor -3.5%, HEK293 tox 2.0% and NPR1 antag -3.6%.
Screening O=C(Cc1c[nH]c2ncc(-c3ccccc3)cc12)Nc1cccnc1 returned NIH3T3 tox 28.2µM*, FLuc inh inactive, GPT2 inhibitor inactive, HEK293 tox 70.8µM* and NPR1 antag -24.0%[70.6 µM].
`COC(=O)c1ccc2nc(C[C@@H]3C[C@@H](C(C)C)[C@H](CNC4CCCCC4)C=C3C)[nH]c2c1` gave NIH3T3 tox 17.8µM*, FLuc inh inactive, GPT2 inhibitor -4.7%, HEK293 tox inconclusive and NPR1 antag -9.2%.
Screening O=C(NCc1ccnc2[nH]ccc12)c1ccc2ccccc2n1 returned NIH3T3 tox inconclusive, FLuc inh inconclusive, GPT2 inhibitor 3.4%[88.5 µM], HEK293 tox 89.1µM* and NPR1 antag inconclusive.
Screening O=C(CCC1CCCN(Cc2cccn2-c2cccnc2)C1)Nc1ccccc1F (stereo not drawn) returned NIH3T3 tox -20.9%, FLuc inh inactive, GPT2 inhibitor 1.3%, HEK293 tox -8.6% and NPR1 antag -4.1%.
For COc1ncccc1-c1nc2cc(C(=O)Nc3ccc(F)cc3)ccc2o1 the results were NIH3T3 tox -12.6%, GPT2 inhibitor -1.5% and HEK293 tox inconclusive.
For O=C(NCc1cccc(C(F)(F)F)c1)C1CCCN(Cc2cccc(-c3cccs3)c2)C1 (stereo not drawn) the results were NIH3T3 tox 7.94µM* and HEK293 tox inconclusive.
COc1ccc(Nc2ccnc(N3CCCC(C(=O)NCCCc4ccccc4)C3)n2)cc1 (stereo not drawn) was read as NIH3T3 tox inconclusive, GPT2 inhibitor -8.1% and HEK293 tox 22.4µM*.
CCN1c2cc(C(=O)Nc3cc(F)cc(F)c3)ccc2C(=O)N2CCCCCC21 (stereo not drawn) was read as NIH3T3 tox inconclusive, FLuc inh inactive, GPT2 inhibitor inactive, HEK293 tox inconclusive and NPR1 antag 0.0%.
`CN(C)c1ccc(-c2nnc([C@H]3CCN(C(=O)c4ccccn4)C3)o2)cc1` gave NIH3T3 tox -12.4%[174 µM], FLuc inh 20µM*, GPT2 inhibitor inactive, HEK293 tox inconclusive and NPR1 antag -15.0%[70.6 µM].
Screening COc1ccccc1CC(=O)N1CCC2(CC1)N=C(c1cccc(Br)c1)NO2 returned NIH3T3 tox inconclusive, FLuc inh inactive, GPT2 inhibitor inactive, HEK293 tox inconclusive and NPR1 antag -17.3%.
Screening CC1(CCCCc2ccccc2)COc2ccc(C(=O)NCCN3CCOCC3)cc2N1 (stereo not drawn) returned NIH3T3 tox 79.4µM*, FLuc inh inactive, GPT2 inhibitor -6.6%[88.5 µM], HEK293 tox 89.1µM* and NPR1 antag -2.3%[70.6 µM].
Cc1noc(-c2ccc(OC3CN(C(=O)CC4CCCC4)C3)cc2)n1 was read as NIH3T3 tox inconclusive, FLuc inh inactive, GPT2 inhibitor inactive, HEK293 tox 31.6µM* and NPR1 antag inconclusive.
For CCN1c2cc(C(=O)Nc3ccc(C)c(C)c3)ccc2C(=O)N2CCCCC21 (stereo not drawn) the results were NIH3T3 tox 28.2µM*, FLuc inh inactive, GPT2 inhibitor inactive, HEK293 tox 28.2µM* and NPR1 antag -10.4%.
For O=C(Cc1cccs1)N1CCCN(CCc2ccccc2)c2ccccc21 the results were NIH3T3 tox 31.6µM*, FLuc inh inactive, GPT2 inhibitor inactive, HEK293 tox inconclusive and NPR1 antag -24.3%.
`CN1CC(C(=O)NCc2cccc(Cl)c2)NC1=O` (stereo not drawn) gave NIH3T3 tox -10.7%[138 µM], GPT2 inhibitor -3.7%[88.5 µM] and HEK293 tox -5.3%[172 µM].
`COCC(=O)N1CCCC2(Cc3ccccc3NC2=O)C1` (stereo not drawn) gave NIH3T3 tox -9.2%[138 µM], FLuc inh inactive, GPT2 inhibitor inactive, HEK293 tox -18.8%[172 µM] and NPR1 antag 0.0%[70.6 µM].
`O=C(c1ccc(Cl)nc1)N1CCCN(c2ccc3nnc(-c4ccccc4)n3n2)CC1` gave NIH3T3 tox -21.8% and HEK293 tox -31.6%.
Screening CC(C)c1ccc(CC(=O)N2CCCc3ncc(C(=O)NCc4ccccc4)cc32)cc1 returned NIH3T3 tox 89.1µM*, FLuc inh inactive, GPT2 inhibitor -9.8%[88.5 µM], HEK293 tox 89.1µM* and NPR1 antag -5.4%[70.6 µM].
Screening O=C(CCC1CCN(C(=O)c2ccccc2Cl)CC1)NC1CC1 returned NIH3T3 tox -4.4%, FLuc inh inactive, GPT2 inhibitor 1.7%, HEK293 tox -5.8% and NPR1 antag 4.4%.
CCOC(=O)[C@H]1C[C@]2(CCCCN(CCOC(C)=O)C2=O)N(C(=O)c2ccccc2)[C@H]1c1ccco1 was read as NIH3T3 tox inconclusive and HEK293 tox -9.9%.
